The text below walks through data of PubChem BioAssay (NCI).

This is part of a sample that, as a whole, favours compounds with a hit. Of some 83,000 tested, about 20% had one in any assay.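 Interpretation: 100, growth as untreated; towards 0, rising growth inhibition; 0, no net growth; 0 to -100, cell death. Compounds scoring below 10 were considered active.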 Values without a mark were called inactive. Calls of active or inactive are those of the source.

Among the test systems are NCI-H23 lung; NCI-H226 lung; NCI-H322M lung; HOP-62 NSCLC; NCI-H460 lung; HOP-92 NSCLC; A549/ATCC NSCLC; 786-0 renal; COLO 205 colon; NCI-H522 lung.
Holding throughout (assay): NCI-60 one-dose screen, 48 h (100 = growth as untreated, 0 = no growth, -100 = all killed)
Settings in all cases: 10 µM unless noted

Take `Cc1n[nH]c2ccc(Br)cc2c1=O`: the growth in the test with NCI-H23 lung was 98.3%; in the test with NCI-H226 lung it was 96.5%; with NCI-H322M lung, 98.7%; with HOP-62 NSCLC, 93.9%; with NCI-H460 lung, 110%; in the test on HOP-92 NSCLC, 103%. Further, the growth is 99% with A549/ATCC NSCLC, 102% in the test with 786-0 renal and 106% in the test with COLO 205 colon.

Consider `CC1(C)C(N)=Nc2cc(OCCCN3Cc4ccccc4C3)c(OCC3CC3)cc21`, for which the growth in the test with NCI-H23 lung is 93.5%; with NCI-H226 lung, 82.9%; with NCI-H322M lung it was 82.3%; with HOP-62 NSCLC it was 93.2%; in the test with NCI-H460 lung, 79.8%; in the test on HOP-92 NSCLC, 63.7%. Moreover, the growth is 77.2% with A549/ATCC NSCLC, 64% in the test on 786-0 renal and -57.2% (active) in the test on COLO 205 colon.

For `Fc1cc(Nc2ccc3c(OCCCN4CCOCC4)cccc3n2)ccc1Cl`, the growth with NCI-H23 lung was 61.1%; in the test on NCI-H226 lung, 68.8%; in the test with NCI-H322M lung, 45.3%; with HOP-62 NSCLC, 39.2%; in the test on NCI-H460 lung, 21.1%; in the test with HOP-92 NSCLC it was 27.3%. The growth in the test with A549/ATCC NSCLC was 25.7%; in the test with 786-0 renal, 1.04% (active); in the test with COLO 205 colon it was -50.2% (active).

Regarding `Fc1cccc(-c2ccc3c(c2)C2(CCNCC2)CN3)c1`, the growth was 92.1% in the test with NCI-H23 lung; 98% in the test on NCI-H226 lung; 101% with NCI-H322M lung; 105% in the test on HOP-62 NSCLC; 106% in the test on NCI-H460 lung; 91.3% in the test on HOP-92 NSCLC. For the same compound, the growth with A549/ATCC NSCLC is 99.9%; with 786-0 renal, 98.5%; in the test on COLO 205 colon, 107%.

Take `O=S1(=O)C=C(c2ccccc2)C(c2ccccc2)=C1`: the growth is 60.1% with NCI-H23 lung; 44.7% in the test on NCI-H226 lung; 90.8% with NCI-H322M lung; 54.3% with HOP-62 NSCLC; 36.5% in the test on NCI-H460 lung; -1.68% (active) in the test on HOP-92 NSCLC. Besides, the growth in the test on A549/ATCC NSCLC was 70.9%; in the test with 786-0 renal, 3.9% (active); in the test with COLO 205 colon, -88.5% (active).

For the compound `Cc1cn(-c2cc(NC(=O)c3cncc(C#Cc4c(N)ncc5ccc(F)cc45)c3)cc(C(F)(F)F)c2)cn1`, the growth in the test with NCI-H23 lung is 25%; with NCI-H226 lung, 36.2%; with NCI-H322M lung, 65.7%; with HOP-62 NSCLC, 67.3%; with NCI-H460 lung, 49.2%; with HOP-92 NSCLC, -8.98% (active). Also, the growth in the test with A549/ATCC NSCLC was 61.3%; in the test on 786-0 renal, 77.1%; in the test with COLO 205 colon, 11.6%.

With `N#C/C(=C\c1ccc([N+](=O)[O-])cc1)n1nnc2cc(F)c(F)cc21`, the growth was 34.6% with NCI-H23 lung; -1.27% (active) in the test with NCI-H226 lung; 72.5% with NCI-H322M lung; 63.9% in the test on HOP-62 NSCLC; 11.7% in the test with NCI-H460 lung; 9.03% (active) with HOP-92 NSCLC. The values for the growth with NCI-H522 lung, with 786-0 renal and in the test with COLO 205 colon were 36.9%, -58.4% (active) and 19.9%, respectively.

As to `Cc1ccc(C=C2C(=O)NC(=O)NC2=O)cc1`, the growth in the test on NCI-H23 lung is 102%; with NCI-H226 lung, 105%; in the test on NCI-H322M lung, 110%; in the test with HOP-62 NSCLC it was 92.1%; with NCI-H460 lung, 108%; with HOP-92 NSCLC, 110%. The growth in the test on A549/ATCC NSCLC is 87.8%; in the test on 786-0 renal it was 107%; with COLO 205 colon it was 98.3%.

As for `COc1ccc(C(=O)c2cc3c(N)c(C(=O)Nc4ccccc4)sc3nc2C)cc1`, the growth with NCI-H23 lung was 36.1%; in the test on NCI-H226 lung it was 65.3%; with NCI-H322M lung it was 63%; with HOP-62 NSCLC it was 44.8%; in the test with NCI-H460 lung it was 6.22% (active); in the test on HOP-92 NSCLC, 82.2%. The growth in the test with A549/ATCC NSCLC was 31.1%; in the test with 786-0 renal it was 46.4%; in the test with COLO 205 colon it was 7.64% (active).

On to `O=C(C1=Cc2cc3ccccc3n2Cc2cnnn21)c1ccc(O)cc1`, for which the growth is 75.6% in the test on NCI-H23 lung; 85.1% in the test on NCI-H226 lung; 89.4% in the test with NCI-H322M lung; 27.8% with NCI-H460 lung; 84.4% in the test on HOP-92 NSCLC; 36.7% in the test on NCI-H522 lung. The growth was 50.7% in the test with A549/ATCC NSCLC, 81.8% in the test on 786-0 renal and 75.5% in the test with COLO 205 colon.

As for `C=CCOC(=O)C1=C(C)N(CC)C(=O)NC1c1c(Cl)n(C)c2ccccc12` (stereo not given), the growth was 96% in the test with NCI-H23 lung; 106% in the test on NCI-H226 lung; 78.8% with NCI-H322M lung; 99% in the test on NCI-H460 lung; 68.1% with HOP-92 NSCLC; 85.3% in the test with NCI-H522 lung. Further, the growth is 87.6% with A549/ATCC NSCLC, 95.7% in the test with 786-0 renal and 108% in the test on COLO 205 colon.

On to `COc1ccc(C#Cc2ccc(=O)oc2-c2cc(OC)c(OC)c(OC)c2)cc1O`, for which the growth is 45.7% in the test on NCI-H23 lung; 71.3% in the test on NCI-H226 lung; 49.7% with NCI-H322M lung; 15.3% in the test on NCI-H460 lung; 48.4% in the test with HOP-92 NSCLC; 42.6% in the test with A549/ATCC NSCLC. Also, the growth is 54.3% with 786-0 renal and 69.4% in the test with COLO 205 colon.

Consider `CN1CCN(Cc2ccc(NC(=O)c3cncc(C#Cc4cnc5ccc(Cl)nn45)c3)cc2C(F)(F)F)CC1`, for which the growth is -29.5% (active) in the test on NCI-H23 lung; -58.3% (active) with NCI-H226 lung; -14.2% (active) with NCI-H322M lung; -47.3% (active) with NCI-H460 lung; -16.3% (active) in the test on HOP-92 NSCLC; -12.8% (active) in the test with NCI-H522 lung. The growth in the test with A549/ATCC NSCLC is 4.24% (active); in the test with 786-0 renal, -53% (active); in the test on COLO 205 colon it was -46.1% (active).

With `Cc1nnc(-c2ccc3c(c2)nc(/C=C/c2ccccc2)n3C2CCCCC2)o1`, the growth is 88.3% in the test on NCI-H23 lung; 104% in the test on NCI-H226 lung; 85.9% with NCI-H322M lung; 82.4% in the test with NCI-H460 lung; 79.7% in the test on HOP-92 NSCLC; 68.6% in the test with NCI-H522 lung. Further, the growth is 52.5% with A549/ATCC NSCLC, 92.2% in the test on 786-0 renal and 79.7% in the test with COLO 205 colon.
